Structures are written as SMILES. The panel holds about 83,000 compounds, 20% with a hit somewhere; the sample as a whole holds those more often.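 Growth was measured after 48 h exposure to one concentration of compound in 96-well plates. Values under 10 count as active.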 Values without a mark were called inactive. The source made the active and inactive calls.

The results in this text go back to PubChem BioAssay (NCI).

Common to all, as to assay: NCI-60 one-dose screen, 48 h (100 = growth as untreated, 0 = no growth, -100 = all killed)
What all share (details): 10 µM unless noted

The test system of test [1] is SK-MEL-2 melanoma.
The subject of test [2] is EKVX NSCLC.
Test [3] concerns SN12C renal.
Test [4] concerns UO-31 renal.
Test [5] deals with TK-10 renal.
The subject of test [6] is ACHN renal.
Test [7] concerns A498 renal.
Test [8] deals with CCRF-CEM leukemia.
For test [9], the system named is MOLT-4 leukemia.
In test [10] the test system is SR leukemia.
For test [11], the system named is RPMI-8226 leukemia.
For test [12], the system named is OVCAR-8 ovarian.
In test [13] the test system is OVCAR-5 ovarian.
Test [14] relates to OVCAR-4 ovarian.
The subject of test [15] is SK-OV-3 ovarian.
Test [16] has as its system IGROV1 ovarian.
Test [17] has as its system OVCAR-3 ovarian.
In test [18] the test system is HS 578T breast.
Test [19] relates to NCI/ADR-RES ovarian.

For the compound `COc1ccccc1C(=O)Nc1cccc(NC(=O)c2ccoc2C)c1`, the growth in test [1] is 10.3%; in [2] it was 71%; in test [3], 43.3%; in [4], 49.6%; in [5], 44.7%; in test [6] it was 52.1%. The growth was 47.1% in test [7]; 10.9% in test [8]; 25% in test [9]; 15.5% in test [10]; 20.7% in test [11]; 40.4% in test [12]. For the same compound, the growth in [13] was 85.3%; in test [14], 77.7%; in test [15] it was 66.1%; in test [16] it was 41.6%; in test [17], 15%; in test [18] it was 40.2%. Moreover, in test [19], the growth was 9.85% (active).
In the case of `COc1ccc(Cn2cc3c(c2-c2ccccc2)CCc2cnoc2-3)cc1`, the growth was 64.6% in test [1]; 44.1% in test [2]; 37.3% in test [3]; 36.5% in test [4]; 91.9% in test [5]; 46.6% in test [6]. The growth in test [7] was 33.3%; in test [8] it was 8.41% (active); in test [9], 25.5%; in [10] it was 29.9%; in test [11], -25.3% (active); in test [12], 19.9%. The growth was 26% in test [13]; 54.7% in [14]; 21.9% in test [15]; 21.7% in [16]; -11.5% (active) in test [17]; 9.15% (active) in test [18]. Also, the growth in test [19] was 4.47% (active).
Take `Cc1ccc2nc(-c3ccc(C(=O)NNC(=S)Nc4ccccc4)cc3)[nH]c2c1`: the growth is 112% in test [1]; 93.2% in test [2]; 93.9% in [3]; 89.8% in test [4]; 151% in test [5]; 99.6% in [6]. For the same compound, the growth in test [7] was 46.6%; in test [8] it was 88.8%; in test [9], 83.3%; in [10], 88.6%; in test [11] it was 85.1%; in test [12], 95.7%. Moreover, the growth in test [13] is 98.3%; in test [14], 88.2%; in test [15], 98.3%; in [16], 86.4%; in test [17] it was 95%; in [18], 111%. In test [19], the growth was 100%.
For `O=C(Nc1ncc(Cc2cc(C(F)(F)F)ccc2Cl)s1)c1cccs1`, the growth was 45% in [1]; 57.3% in [2]; 70.9% in test [3]; 58.9% in test [4]; 71.7% in test [5]; 67.2% in test [6]. In addition, the growth is 62.2% in test [7]; 45.4% in test [8]; 29.4% in [9]; 16.1% in [10]; 55.7% in [11]; 68.6% in test [12]. Moreover, the growth is 83.9% in [13]; 63.4% in [14]; 69.2% in [15]; 52.7% in [16]; 50.5% in test [17]; 71% in [18]. The growth in test [19] was 29.7%.
For `CCCCNC(=O)Oc1ccc(/C(=C(/C)Cc2ccc(OC)cc2)c2ccc(OCCN3CCCCCC3)cc2)cc1`, the growth in test [1] was 102%; in test [2], 77.5%; in [3] it was 71%; in test [4] it was 57.6%; in [5], 83.1%; in [6], 102%. The growth was 98.3% in [7]; 47.7% in test [8]; 45% in test [9]; -44.2% (active) in test [10]; 33.6% in [11]; 89.9% in [12]. Besides, the growth is 96% in test [13]; 85.8% in [15]; 92.3% in test [16]; 63.9% in test [17]; 82.1% in [18]; 81.4% in [19].
`O=C(N/N=C\c1cccc([N+](=O)[O-])c1)N/N=C/c1cccc([N+](=O)[O-])c1`: the growth is 108% in test [1]; 98% in test [2]; 96.8% in test [3]; 86.8% in test [4]; 117% in [5]; 98.6% in test [6]. For the same compound, the growth in test [7] was 82.3%; in [8] it was 98.7%; in test [9], 106%; in test [10], 109%; in [11], 97.1%; in [12], 101%. Moreover, the growth was 114% in test [13]; 105% in test [14]; 101% in test [15]; 107% in [16]; 112% in test [17]; 97.9% in test [18]. In [19], the growth was 106%.
As for `C=C(CNCCO)[C@@H]1CC[C@]2(CO)CC[C@]3(C)[C@H](CC[C@@H]4[C@@]5(C)CCC(N)C(C)(C)[C@@H]5CC[C@]43C)[C@@H]12` (stereo partly specified), the growth is -29.2% (active) in [1]; 72% in test [2]; 71.7% in test [3]; 81.7% in [4]; 68.9% in test [5]; 97.5% in test [6]. The growth was 81.7% in [7]; 1.11% (active) in [8]; 8.81% (active) in [9]; -23.1% (active) in [10]; -35.3% (active) in test [11]; 36.8% in test [12]. In addition, the growth was 81.6% in [13]; 64.6% in [14]; 95.2% in test [15]; 65.3% in [16]; 69.4% in [17]; 51% in [18]. Besides, in [19], the growth was 94.8%.
As for `S=c1nc2oc(-c3ccccc3)c(-c3ccccc3)c2c(/N=C\c2ccco2)[nH]1`, the growth was 92.1% in test [1]; 95.7% in test [2]; 99.1% in test [3]; 81.2% in test [4]; 99.6% in test [5]; 93.8% in [6]. Besides, the growth in [7] is 101%; in test [8], 108%; in [9] it was 84%; in [10], 86.3%; in test [11] it was 97.6%; in test [12], 97.4%. The growth in test [13] was 87.7%; in test [14] it was 93.6%; in test [15], 109%; in test [16], 101%; in test [17] it was 98.4%; in test [18], 81.9%. Moreover, the growth in [19] was 100%.
